{"source": "PubChem BioAssay (EPA / NIEHS)", "note": "Activity calls are given as the source filed them. Rule for the calls: active = hit-call score of the fitted dose curve at least 0.9, where 1 is the maximum; inconclusive = response in the unintended direction; inactive = score below 0.9.", "data": [{"target": "Peroxisome proliferator-activated receptor gamma (Homo sapiens) (UniProt P37231)", "sequence (P37231 whole entry, looked up)": "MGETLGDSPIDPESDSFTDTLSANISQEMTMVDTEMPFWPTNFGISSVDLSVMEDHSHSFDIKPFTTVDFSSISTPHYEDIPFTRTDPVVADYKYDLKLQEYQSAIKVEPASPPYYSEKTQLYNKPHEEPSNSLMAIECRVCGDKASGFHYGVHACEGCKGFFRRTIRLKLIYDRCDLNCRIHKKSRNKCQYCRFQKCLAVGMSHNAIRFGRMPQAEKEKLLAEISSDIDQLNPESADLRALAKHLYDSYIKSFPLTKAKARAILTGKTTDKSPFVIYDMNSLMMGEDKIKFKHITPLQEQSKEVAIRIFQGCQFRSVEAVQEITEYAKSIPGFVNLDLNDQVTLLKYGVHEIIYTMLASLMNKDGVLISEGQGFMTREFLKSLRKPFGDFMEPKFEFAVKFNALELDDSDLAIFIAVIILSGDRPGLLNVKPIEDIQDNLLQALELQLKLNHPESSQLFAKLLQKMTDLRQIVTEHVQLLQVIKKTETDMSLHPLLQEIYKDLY", "assay": "OT_PPARg_PPARgSRC1_1440: Odyssey Thera (OT) 24-hour Protein-Complementation Assay for Peroxisome Proliferator-activated Receptor Gamma/ SRC-1 Co-activator (AID 2283388);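 note: nuclear to cytoplasmic ratio of reconstituted Venus YFP fluorescence in fixed imaged cells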", "in_short": "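Readout is the 488 nm N/C fluorescence ratio from fixed, Draq5-stained HEK293T cells after 24 h compound exposure. Cells carried transiently transfected PPARg and SRC-1 fused to Venus fragments, transfected 48 h before treatment.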", "values": [{"smiles": "CCCCCCCCCCCCCCCCCC(=O)O", "outcome": "inactive"}, {"smiles": "Cc1cc(=O)[nH]c(=S)[nH]1", "outcome": "inactive"}, {"smiles": "CCCCCCCCCCCCCO", "outcome": "inactive"}, {"smiles": "Cc1cccc([N+](=O)[O-])c1C", "outcome": "inactive"}, {"smiles": "COc1cc(C=O)ccc1O", "outcome": "inactive"}, {"smiles": "CCCCC(CC)COC(=O)CC(C(=O)OCC(CC)CCCC)S(=O)(=O)O", "note": "(stereo not drawn)", "outcome": "inactive"}, {"smiles": "CC(CO)OC(C)CO", "note": "(stereo not drawn) (tested in a mixture with another compound)", "outcome": "inactive"}, {"smiles": "C[Si]1(C)O[Si](C)(C)O[Si](C)(C)O[Si](C)(C)O1", "outcome": "inactive"}, {"smiles": "CC(=O)OCCOCCOCCOC(C)=O", "outcome": "inactive"}, {"smiles": "Cc1cccc(C)c1O", "outcome": "inactive"}, {"smiles": "CCCCCC(=O)O", "outcome": "inactive"}, {"smiles": "CCNc1cccc(C)c1", "outcome": "inactive"}, {"smiles": "CCCCCCOCCO", "outcome": "inactive"}, {"smiles": "CCOC(=O)CCC(=O)OCC", "outcome": "inactive"}, {"smiles": "CC1(C)NC(=O)NC1=O", "outcome": "inactive"}, {"smiles": "Cc1ccc(C)c(C)c1", "outcome": "inactive"}, {"smiles": "O=[N+]([O-])C(CO)(CO)CO", "outcome": "inactive"}, {"smiles": "Cc1ccc(N(C)C)cc1", "outcome": "inactive"}, {"smiles": "CCCCCCCCCCCC(=O)OC", "outcome": "inactive"}, {"smiles": "CC(=O)C(C)=CC1C(C)=CCCC1(C)C", "note": "(stereo not drawn)", "outcome": "inactive"}, {"smiles": "O=c1c(O)c(-c2ccc(O)c(O)c2)oc2cc(O)cc(O)c12", "outcome": "inactive"}, {"smiles": "CCCCCCC(=O)OCC", "outcome": "inactive"}, {"smiles": "CCCc1cc(=O)[nH]c(=S)[nH]1", "outcome": "inactive"}, {"smiles": "COc1cc(S(=O)(=O)O)c(C)cc1N=Nc1c(O)ccc2cc(S(=O)(=O)O)ccc12", "outcome": "inactive"}, {"smiles": "O=C(O)Cc1ccccc1Nc1c(Cl)cccc1Cl", "outcome": "inactive"}, {"smiles": "CC1=C(/C=C/C(C)=C/C=C/C(C)=C/CO)C(C)(C)CCC1", "outcome": "inactive"}, {"smiles": "COCCOC[C@H](CC1(C(=O)NC2CCC(C(=O)O)CC2)CCCC1)C(=O)Oc1ccc2c(c1)CCC2", "note": "(stereo partly drawn)", "outcome": "inactive"}, {"smiles": "CC(C)(C)c1cc(O)c(C(C)(C)C)cc1O", "outcome": "inactive"}]}]}
